# In the library only some 17% were active in any assay of this set; here they are far more common.
# TGFb SMAD3 inh = qHTS for Inhibitors of TGF-b; actives 1.2% (n = 410,000); HepG2 CAGA-GFP TGF-b/SMAD3 reporter, GFP fluorescence, 18 h; TGF-beta stimulated, 500 pg/mL final; AID 588855, 2011; Potency, µM (titrated, usually from 46.1 µM), without a hit: top-dose activity, negative = inhibition, usual class: inhibitors; note: % is set by controls: 0 for no effect and ±100 for the full control effect; nearly all actives have a fitted effect of over 65% in size
#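 TGF-beta reporter screen: HEPG2 CAGA-GFP, 1% FBS, 500 pg/mL TGF-beta final, 18 h; per-cell GFP summed per well; curves fitted and categorized by class.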
# HepG2 viability = qHTS for Inhibitors of TGF-b: Cytotox Counterscreen. actives 0.76% (n = 410,000). Potency, µM (top dose mostly 46.1 µM), for the others: at the highest dose activity change, negative = cytotoxicity, most hits filed as cytotoxic. AID 588856, 2011. HepG2 CAGA-GFP viability, ATP luminescence, 18 h
#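 HepG2 CAGA-GFP cells (1000/well, DMEM with 1% FBS) received compound, then TGF-beta at 500 pg/mL final, and were incubated 18 hours at 37 degrees C. Viability was read by CellTiter-Glo luminescence. Media-only wells were set as complete cell-killing and DMSO as no toxicity.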
# HT1080-NT tox = qHTS for induction of synthetic lethality in tumor cells producing 2HG: qHTS for the HT-1080-NT fibrosarcoma cell line; HT-1080-NT fibrosarcoma viability, CellTiter-Glo ATP luminescence, 48 h; Potency, µM (series often up to 46.1 µM), for the others: at the highest dose activity, negative = less viability, usual class: cytotoxic; actives 1.6% (n = 360,000);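 note: NT is the 2HG producing partner of a matched IDH1 knockdown line; 0% = DMSO-treated cells and -100% = media-only wells without cells; nearly all actives have a fitted effect of over 55% in size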
#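 A 48-hour cytotoxicity screen used HT-1080-NT cells plated 2 hours before compound delivery. ATP-based CellTiter-Glo luminescence measured viability, normalized to DMSO and no-cell controls.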
# HT1080 IDH1KD tx = qHTS for induction of synthetic lethality in tumor cells producing 2HG: qHTS for the HT-1080-IDH1KD cell line | HT-1080 IDH1 knockdown viability, ATP luminescence, 48 h | Potency, µM (highest dose often 46.1 µM), inactives show top-dose activity, negative = toxicity, usual class: cytotoxic | actives 2% (n = 360,000);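 note: 0% = DMSO wells and -100% = cell-free medium wells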
#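 Knockdown cells (IDH1KD HT-1080) received compounds 2 h after plating at 750 cells/well and were kept 48 h at 37 °C in 5% FBS RPMI. A CellTiter-Glo luminescence read gave % activity for curve fitting.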
# DT40 TDP1 no CPT = qHTS for Inhibitors of human tyrosyl-DNA phosphodiesterase 1 (TDP1): qHTS in cells in absence of CPT. DT40 Tdp1-/- hTDP1 cells, no CPT, ATP luminescence, 48 h. Potency, µM (top dose mostly 46.2 µM), for inactives: at the top dose activity change, negative = growth inhibition, usual class: inhibitors. actives 15% (n = 420,000). AID 686978, 2013; note: % is set by controls: 0 for no effect and ±100 for the full control effect; nearly all actives have a fitted effect of over 55% in size
#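 No-CPT arm: Tdp1-/-;hTDP1 DT40 cells (400/well) plus compounds, incubated ≥48 hr at 37 °C. Readout CellTiter-Glo luminescence.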
# DT40 TDP1 CPT = qHTS for Inhibitors of human tyrosyl-DNA phosphodiesterase 1 (TDP1): qHTS in cells in presence of CPT; chicken DT40 Tdp1-/-;hTDP1 cells + 20 nM CPT, ATP luminescence, 48 h; Potency, µM (doses to about 46.2 µM), without a hit: at the highest dose activity change, negative = growth inhibition, usual class: inhibitors; AID 686979, 2013; actives 12% (n = 420,000); note: % is set by controls: 0 for no effect and ±100 for the full control effect; nearly all actives have a fitted effect of over 55% in size
#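 Cell growth measured by CellTiter-Glo luminescence after a minimum 48 h, 37 C compound exposure with 20 nM CPT in Tdp1-knockout DT40 cells stably expressing hTDP1, seeded 400/well; qHTS titration format.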
# An asterisk follows results filed as active; ? = inconclusive; / = not tested or not shown; [ ] = another dose, or the depositor's remark. Calls come from the whole dose curve; as a rule, active = well fitted curve in the direction sought with a large enough effect; inconclusive = small, poorly fitted or top-dose-only effect, or another doubt; inactive = no such curve, though single readings can be large; an effect the other way counts as inactive or inconclusive. Potency is the fitted concentration of half-maximal effect.
SMILES,TGFb SMAD3 inh,HepG2 viability,HT1080-NT tox,HT1080 IDH1KD tx,DT40 TDP1 no CPT,DT40 TDP1 CPT
CC(=O)c1cccc(NS(=O)(=O)c2cc(-c3onc(C)c3C)ccc2C)c1,-7%,-26%,/,/,-20%,?
Cc1ccc(NS(=O)(=O)c2cccc(C(=O)NCC(c3ccco3)N3CCCC3)c2)cc1 (configuration not stated),-11%,-21%,-8%[9.24 µM],-10%,?,?
O=C1NC2c3c(I)sc(I)c3C(=O)C2O1 (configuration not stated),?,-9%,?,?,7.3µM*,6.5µM*
Nc1ccc2c(c1)C(=NO)c1cc([N+](=O)[O-])ccc1-2,?,8%,-16%,?,2.1µM*,0.58µM*
Cc1cc(C(=O)N2CCN(c3ccccc3F)CC2)c2c(C)nn(-c3ccccc3)c2n1,-8%,-7%,/,/,?,?
O=C(N/N=C/c1cccnc1)c1cc(-c2ccccc2OCc2ccccc2)n[nH]1,-7%,-2%,?,?,23µM*,?
O=C1NCCN1CCN1CCC(c2cn(-c3ccc(F)cc3)c3ccc(Cl)cc23)CC1,/,/,/,/,2.7µM*,3µM*
O=c1oc(-c2ccccc2F)nc2c1cnn2-c1ccccc1,-3%,-46%,-29%,10%[9.24 µM],23µM*,?
CC(C)(C)c1ccc(O)c(N=Cc2cc(Br)ccc2O)c1,-7%,2%,4%,5%,26µM*,?
CC(C)NCC(O)COc1ccc2c(c1)CCC2 (configuration not stated),?,8%,2%,9%,-6%,6%
O=C(Cn1nc(C(=O)O)c2ccccc2c1=O)Nc1cccc(S(=O)(=O)N2CCCCCC2)c1,-16%,1%,0%,0%,-6%,-11%
CC1=NN(C(N)=S)C(=O)C1N=Nc1cccc(Cl)c1C (configuration not stated),14%,-4%,-10%,-28%,8.2µM*,13µM*
O=C(c1ccc(Cn2cc(Cl)c([N+](=O)[O-])n2)cc1)N1CCN(Cc2ccccc2)CC1,?,-29%,-3%,-6%,?,?
CCN(CC)c1ccc(NC(=O)c2ccccc2)cc1S(=O)(=O)Nc1ccccc1OC,-14%,2%,-2%,-20%,16µM*,?
COc1ccc(NC(=O)c2c(N)c(C(=O)c3ccc(C)cc3)n3ccccc23)cc1OC,5%,-17%,/,/,?,?
Cc1ccc(NC(=O)c2c(C)oc3ccc(O)c(CN4CCN(Cc5ccccc5)CC4)c23)cc1,?,-47%,/,/,-86%,21µM*
Cc1cccc(C(=O)NCC(=O)NCCCSc2ccccc2)c1,-8%,-13%,0%,2%,?,?
O=C(C[n+]1ccc(Cl)c2ccc(Cl)cc21)c1ccc(F)cc1,-10%,-7%,/,/,3.5µM*,10µM*
CCCCN(C)c1c(C)nc2ccc(C(=O)NCc3cccs3)cn12,3%,-3%,-5%,-6%,?,?
CC(NS(=O)(=O)c1cccc(Cl)c1F)[C@H](O)c1ccccc1 (some centres not stated),9%,-2%,8%,4%,-21%,-18%
C=CCn1c(=N)n(CC(=O)c2ccc(OC)cc2)c2ccccc21,-22%,-26%,0%,0%,?,?
CN(C)S(=O)(=O)c1cccc(NC(=O)CSc2cccc3cccnc23)c1,?,16µM*,18µM*,?,3.3µM*,3.7µM*
CCCSCCCNC(=O)C1CCCN(C(=O)c2cnn(-c3ccccc3)c2-n2cccc2)C1 (configuration not stated),16µM*,-23%,/,/,?,?
COc1ccc(S(=O)(=O)c2ccc(O)cc2)cc1,14%,-26%,-1%,-4%,0%,5%
CCOc1ccc(CCNC(=O)CCCn2c(=O)c3cccn3c3ccccc32)cc1,0%,-7%,/,/,23µM*,18µM*
SMILES,TGFb SMAD3 inh,HepG2 viability,HT1080-NT tox,HT1080 IDH1KD tx,DT40 TDP1 no CPT,DT40 TDP1 CPT
CNc1ccc(C=O)cc1Cl,4%,9%,/,/,-3%,-1%
COc1ccc(S(=O)(=O)N2CCCOC2CNC(=O)C(=O)NCc2ccccc2F)cc1C (configuration not stated),-26%,-24%,-8%,-10%,?,-21%
Nc1ncnc2c1ncn2[C@@H]1O[C@H](CO)[C@@H](O)[C@H]1O,-4%,33%,?,26%,-28%,-11%
Fc1ccc(CNc2ncnc3onc(-c4ccc(F)cc4)c23)cc1,-9%,-21%,/,/,23µM*,18µM*
CCCCNc1nc2c(c(=O)n(C)c(=O)n2C)n1CCC,-22%,-17%,-17%,5%,?,?
COc1ccc(C(=O)OCC(=O)c2ccc(C3CCCCC3)cc2)cc1,-9%,-29%,-6%,-8%,20µM*,?
CCCNc1nc2c(c(=O)[nH]c(=O)n2C)n1CCCc1ccccc1,1%,-2%,5%,10%,-1%,-11%
O=C1CCCC2=C1C(c1ccco1)Nc1ccc(C(=O)c3ccccc3)cc1N2 (configuration not stated),-21%,11%,?,?,12µM*,15µM*
Cc1ccccc1NS(=O)(=O)c1ccc2[nH]c(=O)[nH]c2c1,18%,8%,-2%,15%,28%,5%
NC(=O)c1cc2c3ccccc3ccn2c1-c1ccccc1,?,-69%,1.6µM*,?,0.21µM*,0.18µM*
CC1(C(=O)NS(=O)(=O)c2cccs2)CCN1C(=O)c1ccco1 (configuration not stated),-2%,1%,2%,11%,3%,8%

# Screening data: PubChem BioAssay, National Center for Advancing Translational Sciences (NCATS)
